One test concerns Klebsiella pneumoniae. The settings on record: Concentration 32 ug.mL-1;; ASSAY_TEST Inhibition of Bacterial Growth; detection method Absorption (OD600); MEDIA CAMHB; plate type 384well; NBS; CORNING #3640; time 18 hr.
The test system of a further test is Candida albicans. Conditions: Concentration 32 ug.mL-1; ASSAY_TEST Inhibition of Fungal Growth; detection method Absorption (OD530).
In the next test the test system is Cryptococcus neoformans. Conditions: Concentration 32 ug.mL-1; ASSAY_TEST Inhibition of Fungal Growth; detection method Resazurin; Absorption (OD600-OD570); plate type 384well; NBS; CORNING #3640. (In general: Alamar Blue is a resazurin reagent that responds to reducing activity.)

Results with a measured potency or affinity are listed apart.

The text below walks through data of ChEMBL document CHEMBL4513146, “CO-ADD screening of Karazin Kharkiv National University (Ukraine) compounds”.

`Cc1ccc(-c2ccc3nnc(CCC(=O)NCc4cccc(Br)c4)n3n2)cc1`: the Inhibition – broadly, the drop in the measured response relative to a control, in per cent – with Klebsiella pneumoniae is reported as 20.54%; with Candida albicans, 1.13%; in the test on Cryptococcus neoformans it was -54.18%.
Take `Cn1c(=O)c2ccc(C(=O)NC3CCCCC3)cc2n2c(=O)n(CC#N)nc12`: the values for the Inhibition in the test with Klebsiella pneumoniae, in the test with Candida albicans and in the test on Cryptococcus neoformans were 3.72%, 1.15% and -18.77%, respectively.
For `CCOC(=O)C1CCN(c2nc3ccccc3n3c(=O)n(CC(=O)Nc4ccccc4F)nc23)CC1`, in that order: 4.78%, 13.18% and -20.01%.
In the same order, the values of `O=C(Cn1nc2ccc(Sc3cccc(F)c3)nn2c1=O)Nc1ccc2c(c1)OCCO2` are 12.38%, -0.05% and -8.22%.
For `COc1cccc(-n2ccn3c(SC(C)C(=O)c4ccc(C)c(C)c4)nnc3c2=O)c1` (stereo not drawn), in that order: 3.32%, 2.99% and -3.88%.
In the case of `CCCCc1ccc(NC(=O)CSc2nc3ccccc3n3c(CC)nnc23)cc1`, the Inhibition is 13.43% in the test with Klebsiella pneumoniae, 1.28% in the test on Candida albicans and -16.72% with Cryptococcus neoformans.
As for `Cc1ccc(NC(=O)Cn2nc3ccc(SC(C)C)nn3c2=O)cc1F`, the Inhibition is 6.4% in the test with Klebsiella pneumoniae, 5.51% in the test on Candida albicans and -6.87% in the test with Cryptococcus neoformans.
On to `CC(C)NC(=O)Cn1nc2nc(Nc3ccc(F)cc3)ccn2c1=O`, for which the Inhibition in the test on Klebsiella pneumoniae is given as 12.23%; in the test on Candida albicans it was 2.08%; with Cryptococcus neoformans, -10.27%.
In the same order, the values of `Cc1cccc(NC(=O)CSc2nnc3c4cc(-c5ccc(F)cc5)nn4ccn23)c1C` are 0.2%, 1.75% and -21.34%.
For `COc1ccc(Cl)cc1NC(=O)CSc1nc2ccccc2n2c(C(C)C)nnc12`, in that order: -0.34%, 58.61% and -12.46%.
In the same order, the values of `CC(C)Cn1c(=O)c2sccc2n2c(=O)n(Cc3ccc(N4CCCC4=O)cc3)nc12` are 9.72%, 1.08% and -27.68%.
In the case of `CCc1ccccc1NC(=O)CSc1nnc2ccc(C(=O)Nc3cccc(F)c3)cn12`, the Inhibition in the test with Klebsiella pneumoniae is on record as 6.52%; in the test on Candida albicans, 8.2%; in the test with Cryptococcus neoformans, -4.61%.
For `COc1ccc(-c2cc3c4nn(CC(=O)NCc5ccccc5Cl)c(=O)n4ccn3n2)cc1`, in that order: 14.7%, 1.1% and -29.87%.
In the case of `CC(=O)c1ccc(NC(=O)Cn2nc3c(Sc4ccc(C)cc4C)nccn3c2=O)cc1`, the Inhibition is -3.02% with Klebsiella pneumoniae, 1.94% in the test with Candida albicans and -20.51% with Cryptococcus neoformans.
In the same order, the values of `Cc1ccc(-c2ccc3nn(Cc4nc(-c5ccc(OC(F)(F)F)cc5)no4)c(=O)n3n2)cc1` are -0.72%, 49.09% and -8.92%.
For `Cc1ccc(NC(=O)Cn2nc3c(N4CCCC(C)C4)nccn3c2=O)cc1C` (stereo not drawn), in that order: -5.74%, 1.72% and -9.99%.
For `Cc1cccc(NC(=O)Cn2c(=O)c3nnc(C(C)C)n3c3ccccc32)c1`, in that order: 2.46%, 0.3% and -17.48%.
As to `COC(=O)c1ccccc1NC(=O)Cn1nc2c(Oc3ccccc3C)nccn2c1=O`, the Inhibition with Klebsiella pneumoniae is given as 8.93%; in the test on Candida albicans it was 0.12%; with Cryptococcus neoformans, -8.78%.
For `Cc1ccc(-c2nc(CSc3nc4ccccc4n4c(C(C)C)nnc34)c(C)o2)cc1`, in that order: 3.51%, 2.71% and -13.81%.
For `CCOc1ccc(C(=O)CSc2nnc3c(=O)n(-c4cccc(OC)c4)ccn23)cc1`, in that order: 2.62%, 7.56% and -12.78%.
As for `COc1ccc(N2CCN(C(=O)Cn3nc4ccc(-c5ccc(Cl)cc5)nn4c3=O)CC2)cc1`, the Inhibition was -0.61% in the test on Klebsiella pneumoniae, 7.77% in the test on Candida albicans and -9.26% in the test with Cryptococcus neoformans.
In the same order, the values of `COc1cccc(Oc2nccn3c(=O)n(CC(=O)Nc4cc(F)ccc4F)nc23)c1` are 3.2%, 5.06% and -8.45%.
As for `CC(C)c1nnc2c(SCC(=O)Nc3ccc(Cl)cc3C(F)(F)F)nc3ccccc3n12`, the Inhibition is listed as 1.04% with Klebsiella pneumoniae, 3.28% in the test on Candida albicans and -8.02% with Cryptococcus neoformans.
For `O=C(CSc1nc2ccccc2n2cnnc12)Nc1cccc(Br)c1`, in that order: 2.26%, -0.56% and -6.2%.
In the same order, the values of `CC(C)c1nnc2c(SCC(=O)Nc3ccccc3F)nc3ccccc3n12` are 10.81%, 2.9% and -27.54%.
For `COc1cc(OC)c(NC(=O)Cn2nc3c(Oc4ccc(C)cc4)nccn3c2=O)cc1Cl`, in that order: 2%, 2.42% and -3.76%.
As to `CCc1nnc2c(S(=O)(=O)N(Cc3cc(F)cc(F)c3)c3ccc(C)cc3)cccn12`, the values for the Inhibition in the test with Klebsiella pneumoniae, in the test with Candida albicans and in the test on Cryptococcus neoformans were 20.07%, 3.29% and -8.74%, respectively.
Turning to `Cc1ccc(NC(=O)CSc2nc3ccccc3n3cnnc23)c(Br)c1`, the Inhibition with Klebsiella pneumoniae is 0.14%; in the test with Candida albicans it was 3.27%; with Cryptococcus neoformans, -26.85%.
For `COc1cccc(C(=O)Cn2nc3n(CCC(C)C)c(=O)c4sccc4n3c2=O)c1`, in that order: -2.35%, 8.83% and -5.93%.
In the same order, the values of `CCOc1ccc(-n2ccn3c(SCc4cccc(C(F)(F)F)c4)nnc3c2=O)cc1` are 0.24%, 0.48% and -7.62%.
For `O=C(Cn1nc2c3cc(-c4ccc(Cl)cc4)nn3ccn2c1=O)NCc1ccccc1`, in that order: 15.63%, 3.19% and -21.92%.
As to `Cc1c(Cl)cccc1NC(=O)CSc1nc2ccccc2n2c(C)nnc12`, the Inhibition with Klebsiella pneumoniae was 13.43%; in the test with Candida albicans, 0.95%; in the test on Cryptococcus neoformans, -27.73%.
Regarding `Cc1cccc(NC(=O)CSc2nnc3ccc(C(=O)Nc4cccc(F)c4)cn23)c1`, the Inhibition in the test on Klebsiella pneumoniae is on record as 11.26%; in the test with Candida albicans, 1.08%; in the test with Cryptococcus neoformans, -17.48%.
For `CC(C)c1ccc(NC(=O)CSc2nnc3c(=O)n(-c4ccccc4)ccn23)cc1`, in that order: 7.22%, -0.59% and -12.85%.
Regarding `COc1cccc(-n2ccn3c(SCC(=O)c4cc(C)c(C)cc4C)nnc3c2=O)c1`, the figures for the Inhibition in the test on Klebsiella pneumoniae, in the test on Candida albicans and with Cryptococcus neoformans were 11.25%, 2.17% and -10.44%, respectively.
In the same order, the values of `Cc1cc2nn(CC(=O)Nc3ccc(F)c(F)c3)c(=O)n2c(Nc2ccc(C)c(F)c2)n1` are 13.08%, 3.82% and -7.92%.
In the same order, the values of `CCOC(=O)c1ccc(NC(=O)Cn2nc3ccc(-c4ccc(Cl)cc4)nn3c2=O)cc1` are 8.58%, -0.49% and -7.91%.
In the same order, the values of `Cc1nnc2ccc(S(=O)(=O)N(CC(=O)OC(C)(C)C)c3ccc4c(c3)OCO4)cn12` are 6.34%, 5.98% and -4.94%.
Consider `Cc1cc(C)c(NC(=O)Cn2nc3c(N4CCN(c5ccccc5)CC4)nccn3c2=O)c(C)c1`, for which the Inhibition in the test with Klebsiella pneumoniae is recorded as 10.19%; in the test on Candida albicans, 11.4%; with Cryptococcus neoformans it was -7.74%.
In the same order, the values of `Cc1nnc2c(=O)n(CC(=O)Nc3ccc(F)cc3F)c3ccccc3n12` are 12.43%, -0.68% and -30.11%.
For `CCCCN(CC)C(=O)CSc1nnc2c(=O)n(Cc3ccccc3F)ccn12`, in that order: 7.9%, 2.5% and -19.25%.
For `CC(C)c1ccc(CNC(=O)CCc2nnc3c(N4CCCCC4)nc4ccccc4n23)cc1`, in that order: 8.5%, 0.52% and -24.76%.
For the compound `CCC(Sc1nnc2c(=O)n(-c3ccccc3)ccn12)C(=O)Nc1cc(F)ccc1F` (stereo not drawn), the Inhibition is reported as 10.28% in the test on Klebsiella pneumoniae, 0.38% with Candida albicans and -17.31% in the test with Cryptococcus neoformans.
Regarding `N#CCn1nc2n(Cc3ccccc3)c(=O)c3ccccc3n2c1=O`, the Inhibition is recorded as 8.96% in the test on Klebsiella pneumoniae, -1.85% with Candida albicans and -7.48% with Cryptococcus neoformans.
For `COc1ccc(-c2cc3c4nnc(SCC(=O)NCc5ccc(C)cc5)n4ccn3n2)cc1`, in that order: 7.85%, 1.56% and -10.46%.
In the same order, the values of `Cc1cc(C)cc(Nc2nc(C)cc3nn(CC(=O)Nc4cc(F)ccc4F)c(=O)n23)c1` are 17.33%, 4.37% and -7.31%.
For `COc1ccc(Cn2nc3ccc(-c4ccc(Cl)cc4)nn3c2=O)cc1F`, in that order: 16.23%, 0.27% and -15.51%.
With `Cc1ccc(-c2ccc3nn(Cc4ccc(Cl)cc4)c(=O)n3n2)cc1C`, the values for the Inhibition with Klebsiella pneumoniae, in the test with Candida albicans and in the test with Cryptococcus neoformans were 5.62%, 5.2% and -10.05%, respectively.
Take `Cc1ccc(N(CC(=O)OC(C)(C)C)S(=O)(=O)c2ccc3nnc(C)n3c2)cc1`: the Inhibition in the test with Klebsiella pneumoniae is on record as 4.9%; in the test with Candida albicans, 1.78%; in the test on Cryptococcus neoformans, -16.68%.
For `COc1cccc(-n2ccn3c(SCC(=O)Nc4cc(F)ccc4F)nnc3c2=O)c1`, in that order: 6.91%, 7.1% and -8.94%.
In the same order, the values of `COc1cccc(Oc2nccn3c(=O)n(CC(=O)Nc4ccc(OC)c(OC)c4)nc23)c1` are 7.97%, 1.42% and -6.14%.
In the same order, the values of `CCOc1ccccc1NC(=O)Cn1nc2c3cc(-c4ccc(Cl)cc4)nn3ccn2c1=O` are 12.1%, 2.9% and -13.93%.
In the case of `CC(C)c1nnc2c(SCC(=O)Nc3ccc(Br)cc3F)nc3ccccc3n12`, the values for the Inhibition with Klebsiella pneumoniae, in the test on Candida albicans and in the test on Cryptococcus neoformans were 8.89%, 0.43% and -17.6%, respectively.
As to `CCc1ccc(NC(=O)Cn2nc3ccc(SC4CCCCC4)nn3c2=O)cc1`, the figures for the Inhibition in the test with Klebsiella pneumoniae, in the test with Candida albicans and in the test with Cryptococcus neoformans were 3.55%, 2.46% and -12.68%, respectively.
In the same order, the values of `Cc1ccc(NC(=O)Cn2nc3c(Sc4cccc(F)c4)nccn3c2=O)cc1F` are 11.17%, 0.17% and -11.09%.
On to `COc1ccc(-c2cc3c4nnc(SCC(=O)NCc5ccc(Cl)cc5)n4ccn3n2)cc1`, for which the figures for the Inhibition with Klebsiella pneumoniae, in the test on Candida albicans and in the test on Cryptococcus neoformans were 6.35%, -0.75% and -28.86%, respectively.
For `O=C(Cn1nc2c(SC3CCCCC3)nccn2c1=O)Nc1ccccc1F`, in that order: 4.58%, 0.33% and -26.33%.
In the same order, the values of `COc1ccc(CNC(=O)Cn2nc3c4cc(-c5ccc(Cl)cc5)nn4ccn3c2=O)cc1` are 11.83%, 1.19% and -27.86%.
As to `Cc1cccc(N(Cc2ccccc2)S(=O)(=O)c2cccn3c(C)nnc23)c1`, the values for the Inhibition in the test with Klebsiella pneumoniae, in the test on Candida albicans and in the test with Cryptococcus neoformans were 11.16%, 8.73% and -3.61%, respectively.
For `Cc1ccc(NC(=O)CSc2nc3ccccc3n3c(C)nnc23)c(Br)c1`, in that order: 14.29%, 22.27% and -9.59%.
In the same order, the values of `CC(C)c1nnc2c(=O)n(CC(=O)Nc3ccc4c(c3)OCO4)c3ccccc3n12` are 6.48%, 6.2% and -25.4%.
